The source of these data is PubChem BioAssay (EPA / NIEHS).

Assay [1] has as its target Retinoic acid receptor alpha (Homo sapiens) (UniProt P10276). The experiment in a line: ATG_DR5_RAR_CIS: Attagene CIS-FACTORIAL HepG2 Assay for human Retinoic Acid Receptor Alpha (RARE), DR5 submotif (AID 2282934; active = hit-call score of the fitted dose curve at least 0.9, where 1 is the maximum; inactive = score below 0.9). The conditions noted are these: HepG2 Attagene cis-factorial RARE DR5 reporter, mRNA; actives raise or lower the signal. In a few lines:
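Read-out: DR5-driven reporter transcript measured by RT-PCR, 6-FAM primer extension, HpaI digest and capillary electrophoresis. Human HepG2 liver cells carry transiently transfected cis-element reporter constructs; dosing lasts 24 h. Gain or loss of signal fitted against DMSO baseline.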

Assay [2] deals with Hepatocyte nuclear factor 3-beta (Homo sapiens) (UniProt Q9Y261). The experiment in a line: ATG_FoxA2_CIS: Attagene CIS-FACTORIAL HepG2 Assay for human Forkhead box A2 (FOXA2) (AID 2282942; active = hit-call score of the fitted dose curve at least 0.9, where 1 is the maximum; inactive = score below 0.9). Conditions: HepG2 cis-reporter transcription factor activity, 24 h; actives raise or lower the signal. In outline:
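Endogenous transcription factor activity was read in HepG2 cells carrying transiently transfected cis-promoter reporter units. After 24 h dosing, reporter mRNA was quantified by RT-PCR and capillary electrophoresis, and values fitted bidirectionally versus DMSO.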

The nature of assay [3]: ATG_GRE_CIS: Attagene CIS-FACTORIAL HepG2 Assay for human Glucocorticoid Response Elements (GRE) (AID 2282947; active = hit-call score of the fitted dose curve at least 0.9, where 1 is the maximum; inactive = score below 0.9). Conditions: HepG2 GRE cis-reporter, Attagene multiplex mRNA; actives raise or lower the signal. In outline:
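Read-out: fluorescent reporter-transcript fragments separated by capillary electrophoresis after RT-PCR. Transiently transfected HepG2 cells carrying cis-element-driven reporter units were dosed for 24 h; gain or loss of signal fitted against DMSO control.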

Assay [4] is described as follows: ATG_PBREM_CIS: Attagene CIS-FACTORIAL HepG2 Assay for human Phenobarbital-responsive Enhancer Module (PBREM) (AID 2282955; active = hit-call score of the fitted dose curve at least 0.9, where 1 is the maximum; inactive = score below 0.9). The conditions noted are these: HepG2 PBREM cis-reporter, Attagene multiplexed transcription; actives raise or lower the signal. In outline: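 Fluorescence of labelled reporter cDNA fragments, resolved by capillary electrophoresis, gives mRNA induction in transfected HepG2 cells treated for 24 h; DMSO serves as negative control and baseline.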

A short description of assay [5]: ATG_RORE_CIS: Attagene CIS-FACTORIAL HepG2 Assay for human RAR-related Orphan Receptor Element (RORE) (AID 2282959; active = hit-call score of the fitted dose curve at least 0.9, where 1 is the maximum; inactive = score below 0.9). Conditions: HepG2 Attagene cis-factorial RORE reporter, mRNA; actives raise or lower the signal. In a few lines:
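Cells were HepG2 carrying transfected cis-regulated reporter constructs, dosed for 24 hours. Total RNA was reverse-transcribed and reporter cDNA amplified, fluorescently labeled and sized by capillary electrophoresis. Activity was fitted bidirectionally relative to DMSO.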

In assay [6] the target is Hepatocyte nuclear factor 4-alpha (Homo sapiens) (UniProt P41235). As to the kind of experiment: ATG_HNF4a_TRANS: Attagene TRANS-FACTORIAL HepG2 Assay for human Hepatocyte Nuclear Factor 4 alpha (HNF4a) (AID 2282982). The conditions noted are these: HepG2 HNF4a transactivation reporter, mRNA readout. In a few lines:
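Transient MRTU transfection of HepG2, 24 h dosing. Readout: reporter mRNA via RT-PCR + capillary electrophoresis, fluorescence; activity fit upward relative to DMSO control.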

A short description of assay [7]: ATG_M_32_TRANS: Attagene TRANS-FACTORIAL HepG2 Assay for M32 Transcription Factor (Internal Marker) (AID 2282984).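 Note: transcript level of a background control reporter unit measured by RT-PCR and capillary electrophoresis.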 Conditions: HepG2 Attagene TRANS M32 internal marker reporter. In a few lines: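 Read-out: fluorescent reporter cDNA fragments resolved by capillary electrophoresis after RT-PCR of total RNA. Transfected HepG2 cells were exposed to chemical for 24 h. Activity scored in the positive direction relative to DMSO.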

A short description of assay [8]: ATG_NFI_CIS: Attagene CIS-FACTORIAL HepG2 Assay for human Nuclear Factor I (NFI) (AID 2282989; active = hit-call score of the fitted dose curve at least 0.9, where 1 is the maximum; inactive = score below 0.9). Conditions: HepG2 cis-regulatory reporter, NFI response element transcription; actives raise or lower the signal. In outline:
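Reporter transcripts were measured by RT-PCR with fluorescent primer extension and capillary electrophoresis 24 h post-treatment. HepG2 cells carried transiently transfected cis-regulated reporter constructs reporting endogenous factor activity; gain or loss fitted against DMSO baseline.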

Assay [9] is described as follows: ATG_NF_kB_CIS: Attagene CIS-FACTORIAL HepG2 Assay for human Nuclear Factor Kappa B (NF-kB) (AID 2282991; active = hit-call score of the fitted dose curve at least 0.9, where 1 is the maximum; inactive = score below 0.9). Conditions: HepG2 Attagene cis-factorial NF-kB reporter mRNA; actives raise or lower the signal. In outline: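 Endogenous transcription factor activity in HepG2 was captured via cis-regulated reporter constructs; after 24 h dosing, reporter mRNA was reverse-transcribed, amplified, fluorescently labelled and sized by capillary electrophoresis, with activity fitted bidirectionally relative to DMSO.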

In assay [10] the target is human Retinoid X Receptor beta (RXRb), RXRB (gene 6257) (UniProt P28702). As to the kind of experiment: ATG_RXRb_TRANS: Attagene TRANS-FACTORIAL HepG2 Assay for human Retinoid X Receptor beta (RXRb) (AID 2283013). In a few lines:
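After a 24 h incubation with test chemical, transfected HepG2 cells carrying NR-Gal4 fusions and GAL4-UAS reporter transcription units yield RNA whose reporter cDNA is FAM-labelled, HpaI-cut and sized by capillary electrophoresis; increases over DMSO are scored.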

Assay [11] is described as follows: TOX21_p53_BLA_p2_viability: Viability Assessment in the Tox21 HCT-116 p53 Agonism Beta-lactamase Assay, Phase 2 (AID 2283591).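 Note: compound exposure lasted 16 h at 37 °C; actives lower the ATP signal meaning cytotoxicity.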 In a few lines: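 HCT116 p53-bla cells, 4000/well, dosed after 5 h plating (217-fold dilution of DMSO stocks) and incubated 16 h at 37C. Viability taken as cellular ATP by CellTiter-Glo luminescence after 30 min RT; signal loss marks cytotoxicity.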

Assay [12] deals with Cellular tumor antigen p53 (Homo sapiens) (UniProt P04637). As to the kind of experiment: TOX21_p53_BLA_p2_ratio: Tox21 HCT-116 p53 Agonism Beta-lactamase Assay, Ratio, Phase 2 (AID 2283592). In a few lines: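 DMSO-normalized, positive-direction endpoint derived from the 460 nm/530 nm FRET ratio in HCT116 p53 beta-lactamase reporter cells exposed 16 h at 37C and loaded with CCF4-AM for 2 h.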
Cellular tumor antigen p53 (Homo sapiens), sequence (P04637 whole entry, looked up): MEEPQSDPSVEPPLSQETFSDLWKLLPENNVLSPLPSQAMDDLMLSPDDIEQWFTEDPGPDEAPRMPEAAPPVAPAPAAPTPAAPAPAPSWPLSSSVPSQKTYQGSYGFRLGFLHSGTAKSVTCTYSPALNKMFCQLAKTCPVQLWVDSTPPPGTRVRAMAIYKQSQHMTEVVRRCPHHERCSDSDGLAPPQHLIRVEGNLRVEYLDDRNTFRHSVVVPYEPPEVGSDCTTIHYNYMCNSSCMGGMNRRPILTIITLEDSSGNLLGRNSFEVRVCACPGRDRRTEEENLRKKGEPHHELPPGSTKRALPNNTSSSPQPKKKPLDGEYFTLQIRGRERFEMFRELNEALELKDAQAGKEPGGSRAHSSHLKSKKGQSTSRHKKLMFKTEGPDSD

Assay [13] can be described thus: TOX21_p53_BLA_p3_viability: Viability Assessment in the Tox21 HCT-116 p53 Agonism Beta-lactamase Assay, Phase 3 (AID 2283593).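 Note: cells exposed to compound for 16 h before reading.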 In outline:
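HCT116 cells, 4000/well, dosed 5 h after plating by pin transfer (217-fold dilution from DMSO stock) and incubated 16 h at 37C, 5% CO2. Viability read as ATP luminescence with CellTiter-Glo after 30 min at room temperature.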

Assay [14] addresses Cellular tumor antigen p53 (Homo sapiens) (UniProt P04637). As to the kind of experiment: TOX21_p53_BLA_p3_ratio: Tox21 HCT-116 p53 Agonism Beta-lactamase Assay, Ratio, Phase 3 (AID 2283596). In a few lines:
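Cells were seeded at 4000/well, rested 5 h at 37C, then dosed with DMSO compound solutions (217-fold dilution) for 16 h. CCF4-AM substrate was loaded for 2 h at room temperature, and the 460/530 nm emission ratio was fitted for gain of signal versus DMSO.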

Assay [15] shares this target. As to the kind of experiment: TOX21_p53_BLA_p5_ratio: Tox21 HCT-116 p53 Agonism Beta-lactamase Assay, Ratio, Phase 5 (AID 2283599). In a few lines: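 HCT-116 p53-bla cells (4000/well) plated 5 h, dosed with compound (217-fold DMSO dilution) for 16 h at 37 C; CCF4-AM substrate 2 h at room temperature. Activity is the 460/530 nm emission ratio (405 nm excitation), fitted in gain-of-signal direction versus DMSO.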

Assay [16] can be described thus: TOX21_p53_BLA_p5_viability: Viability Assessment in the Tox21 HCT-116 p53 Agonism Beta-lactamase Assay, Phase 5 (AID 2283600). In outline:
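Here cell health was gauged by ATP levels in wells holding 4000 cells, each treated 16 h with DMSO-delivered compounds at 217-fold dilution; reduced luminescence marked toxicity.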

The target of assay [17] is Cellular tumor antigen p53 (Homo sapiens) (UniProt P04637). The experiment in a line: TOX21_p53_BLA_p4_ratio: Tox21 HCT-116 p53 Agonism Beta-lactamase Assay, Ratio, Phase 4 (AID 2283601). In outline: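 HCT-116 p53 beta-lactamase reporter cells (4000/well) preincubated 5 h, then compound (217-fold dilution of DMSO stock) for 16 h at 37C. CCF4-AM substrate added 2 h at room temperature; 460/530 nm emission ratio fitted upward versus DMSO.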

Assay [18] can be described thus: ATG_FoxO_CIS: Attagene CIS-FACTORIAL HepG2 Assay for human Forkhead box O (FoxO) (AID 2282943; active = hit-call score of the fitted dose curve at least 0.9, where 1 is the maximum; inactive = score below 0.9). The conditions noted are these: HepG2 Attagene cis-reporter, FoxO element, mRNA; actives raise or lower the signal. In outline: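 Read-out: fluorescence of 6-FAM-labelled reporter cDNA fragments resolved by capillary electrophoresis. Transiently transfected HepG2 cells were dosed for 24 h; activity fitted in both directions relative to DMSO controls.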

Assay [19] in a line: ATG_SREBP_CIS: Attagene CIS-FACTORIAL HepG2 Assay for human Sterol Regulatory Element Binding (SREBP) (AID 2282962; active = hit-call score of the fitted dose curve at least 0.9, where 1 is the maximum; inactive = score below 0.9). The conditions noted are these: HepG2 Attagene cis-factorial SREBP reporter, mRNA; actives raise or lower the signal. In a few lines: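 Readout: fluorescent reporter-transcript peaks resolved by capillary electrophoresis after RT-PCR. Cells were human HepG2 carrying transfected cis-promoter reporter constructs, dosed for 24 h. Gain or loss of signal was fitted against DMSO controls.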

In assay [20] the target is human Peroxisome Proliferator-activated Receptor alpha (PPARa), PPARA (gene 5465) (UniProt Q07869). The experiment in a line: ATG_PPARa_TRANS: Attagene TRANS-FACTORIAL HepG2 Assay for human Peroxisome Proliferator-activated Receptor alpha (PPARa) (AID 2283001).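 For AC50: potency for gain of reporter signal over DMSO so agonist or activator.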 In outline: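 Transient HepG2 transfection, GAL4-UAS reporters, NR-Gal4 chimeras; 24 h compound exposure. Readout: reporter transcripts by RT-PCR, 6-FAM primer extension, HpaI digest, capillary electrophoresis. Positive direction vs DMSO baseline.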
human Peroxisome Proliferator-activated Receptor alpha (PPARa), PPARA (gene 5465), sequence (Q07869 whole entry, looked up, the tested form may be a part): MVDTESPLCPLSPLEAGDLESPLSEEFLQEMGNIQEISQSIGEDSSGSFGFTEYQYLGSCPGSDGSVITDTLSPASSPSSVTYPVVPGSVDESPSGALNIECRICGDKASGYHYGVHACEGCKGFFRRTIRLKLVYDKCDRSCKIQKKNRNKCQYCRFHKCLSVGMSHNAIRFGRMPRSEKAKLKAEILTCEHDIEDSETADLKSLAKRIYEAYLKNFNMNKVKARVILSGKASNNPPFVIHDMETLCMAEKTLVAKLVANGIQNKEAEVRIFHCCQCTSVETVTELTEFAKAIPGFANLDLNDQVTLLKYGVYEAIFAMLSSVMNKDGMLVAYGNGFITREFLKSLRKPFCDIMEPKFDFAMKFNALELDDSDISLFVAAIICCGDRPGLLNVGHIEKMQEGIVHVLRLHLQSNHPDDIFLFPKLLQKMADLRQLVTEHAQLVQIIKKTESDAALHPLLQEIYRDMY

Each structure is given as a SMILES string. Inconclusive results are not listed. Calls of active or inactive are those of the source. Rule for the calls, unless noted: active = hit-call score of the fitted dose curve at least 0.9, where 1 is the maximum; inconclusive = response in the unintended direction; inactive = score below 0.9.

Retinoic acid receptor alpha (Homo sapiens), sequence (P10276 whole entry, looked up): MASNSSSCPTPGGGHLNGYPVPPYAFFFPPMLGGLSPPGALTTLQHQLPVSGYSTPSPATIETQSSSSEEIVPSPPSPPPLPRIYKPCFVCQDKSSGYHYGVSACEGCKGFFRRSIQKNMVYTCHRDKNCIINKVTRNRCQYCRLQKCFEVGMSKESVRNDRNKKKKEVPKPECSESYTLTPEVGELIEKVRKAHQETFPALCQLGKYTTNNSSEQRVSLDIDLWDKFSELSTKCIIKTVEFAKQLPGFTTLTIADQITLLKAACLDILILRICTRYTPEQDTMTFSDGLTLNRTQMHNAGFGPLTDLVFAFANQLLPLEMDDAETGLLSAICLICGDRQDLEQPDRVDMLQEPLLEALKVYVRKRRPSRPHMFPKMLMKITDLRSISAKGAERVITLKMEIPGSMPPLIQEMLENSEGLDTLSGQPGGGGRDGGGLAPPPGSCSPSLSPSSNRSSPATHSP
human Retinoid X Receptor beta (RXRb), RXRB (gene 6257), sequence (P28702 whole entry, looked up, the tested form may be a part): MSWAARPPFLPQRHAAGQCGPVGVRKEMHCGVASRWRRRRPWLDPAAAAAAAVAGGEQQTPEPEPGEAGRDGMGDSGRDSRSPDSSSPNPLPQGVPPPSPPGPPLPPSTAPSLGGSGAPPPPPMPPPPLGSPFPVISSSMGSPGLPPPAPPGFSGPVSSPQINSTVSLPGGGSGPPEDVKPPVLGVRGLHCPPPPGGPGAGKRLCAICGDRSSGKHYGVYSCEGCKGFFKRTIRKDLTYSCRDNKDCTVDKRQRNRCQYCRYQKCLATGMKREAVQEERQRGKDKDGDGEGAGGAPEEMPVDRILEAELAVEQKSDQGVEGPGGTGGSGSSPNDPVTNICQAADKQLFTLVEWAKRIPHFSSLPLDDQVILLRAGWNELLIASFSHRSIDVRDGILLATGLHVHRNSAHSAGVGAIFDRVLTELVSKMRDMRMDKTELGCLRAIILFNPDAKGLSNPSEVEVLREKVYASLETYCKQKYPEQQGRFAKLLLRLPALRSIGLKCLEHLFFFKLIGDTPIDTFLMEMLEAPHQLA
Hepatocyte nuclear factor 4-alpha (Homo sapiens), sequence (P41235 whole entry, looked up): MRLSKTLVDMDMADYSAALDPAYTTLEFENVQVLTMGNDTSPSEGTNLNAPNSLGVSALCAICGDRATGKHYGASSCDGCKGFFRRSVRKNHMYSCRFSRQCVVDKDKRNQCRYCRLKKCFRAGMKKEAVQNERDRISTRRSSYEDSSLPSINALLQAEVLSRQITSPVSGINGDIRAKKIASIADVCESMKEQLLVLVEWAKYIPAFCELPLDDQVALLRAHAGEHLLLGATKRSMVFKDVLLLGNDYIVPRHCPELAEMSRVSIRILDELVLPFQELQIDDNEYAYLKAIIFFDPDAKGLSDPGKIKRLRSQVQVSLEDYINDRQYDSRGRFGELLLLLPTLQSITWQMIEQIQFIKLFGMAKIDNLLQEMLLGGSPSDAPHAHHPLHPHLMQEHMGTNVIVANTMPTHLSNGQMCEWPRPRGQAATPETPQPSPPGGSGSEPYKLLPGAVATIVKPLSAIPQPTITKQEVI
Hepatocyte nuclear factor 3-beta (Homo sapiens), sequence (Q9Y261 whole entry, looked up): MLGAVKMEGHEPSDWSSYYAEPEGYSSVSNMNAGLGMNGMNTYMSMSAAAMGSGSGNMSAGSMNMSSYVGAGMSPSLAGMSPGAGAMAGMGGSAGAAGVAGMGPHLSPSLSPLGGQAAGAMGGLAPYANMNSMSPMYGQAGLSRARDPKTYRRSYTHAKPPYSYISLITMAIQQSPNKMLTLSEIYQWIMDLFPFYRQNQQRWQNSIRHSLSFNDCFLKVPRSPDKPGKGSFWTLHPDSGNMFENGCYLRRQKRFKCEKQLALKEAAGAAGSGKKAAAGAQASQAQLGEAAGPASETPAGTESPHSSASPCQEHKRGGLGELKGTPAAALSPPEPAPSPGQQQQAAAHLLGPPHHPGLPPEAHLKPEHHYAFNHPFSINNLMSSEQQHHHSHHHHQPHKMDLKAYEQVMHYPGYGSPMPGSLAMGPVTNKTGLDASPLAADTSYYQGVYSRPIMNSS

On to `O=C(O)c1ccccc1C(=O)O`, for which the compound was classed as inactive in assay [1], in assay [2], in [3], in assay [4], in [5] and in [6]. Besides, the outcome in assay [7], in [8], in assay [9], in assay [10], in assay [11] and in assay [12] was inactive. Moreover, the compound was called inactive in [13], in assay [14], in assay [15], in [16] and in [17].
As to `CC(O)(P(=O)(O)O)P(=O)(O)O`, the result in assay [2], in assay [18], in assay [19], in [8], in assay [20] and in [10] was inactive.
Take `CC1=C(CC=O)C(C)(C)CCC1`: the result in assay [18], in assay [5], in assay [19], in assay [7], in assay [8] and in [9] was inactive. The outcome in assay [11], in [12], in [14], in assay [15], in assay [16] and in assay [17] was inactive.
In the case of `CC(C)CC(=O)O`, the call in [1], in assay [2], in assay [18], in assay [3], in assay [4] and in assay [5] was inactive. Moreover, the outcome in assay [19], in [6], in [9], in assay [11], in [12] and in assay [13] was inactive. In addition, the result in assay [14], in assay [15] and in [17] was inactive.
On to `NC(=O)c1ccc(N)cc1`, for which the call in assay [1], in assay [2], in assay [18], in assay [3], in assay [4] and in assay [5] was inactive. Besides, the call in [19], in [6], in assay [9], in [10], in assay [11] and in assay [12] was inactive. Besides, the compound was called inactive in assay [16] and in assay [17].
On to `CC(C)(Oc1ccc(Cl)cc1)C(=O)O`, for which the compound was called inactive in assay [2], in [18], in assay [3], in assay [4], in assay [5] and in assay [6]. The outcome in [7], in assay [8], in assay [10], in assay [11], in assay [12] and in assay [13] was inactive. The result in [14], in assay [15], in assay [16] and in assay [17] was inactive. The AC50 (usually the concentration giving half of the maximal activity seen) in [20] is 29.8 µM (active).
Turning to `C[Si](C)(C)O[Si](C)(C)O[Si](C)(C)C`, the outcome in assay [2], in [18], in assay [4], in assay [5], in assay [8] and in assay [9] was inactive. The outcome in assay [20], in assay [11], in assay [12], in assay [13], in [14] and in assay [15] was inactive. Besides, the compound was classed as inactive in assay [16] and in assay [17].
Regarding `CCc1cc(C(N)=S)ccn1`, the compound was classed as inactive in [1], in assay [2], in [18], in assay [3], in [5] and in [19]. In addition, the result in assay [6], in [8], in assay [9], in [20], in assay [10] and in assay [11] was inactive. For the same compound, the result in [12], in [13], in [14], in assay [15], in [16] and in [17] was inactive.
`O=C1NC(=O)[C@@H]2CC=CC[C@H]12`: the result in [1], in [2], in [18], in assay [3], in assay [4] and in assay [19] was inactive. For the same compound, the call in [6], in assay [8], in [20], in assay [10], in assay [11] and in assay [12] was inactive. In addition, the compound was called inactive in assay [13], in [14], in assay [15], in assay [16] and in [17].
For the compound `Clc1ccccn1`, the compound was called inactive in assay [1], in assay [2], in [18], in assay [5], in assay [19] and in [6]. Besides, the compound was called inactive in assay [7], in assay [8], in assay [9], in assay [12], in assay [13] and in assay [15]. Besides, the call in [16] was inactive.
